In the supplement of paper PMC8699584:
“And” between values parts separate entries of the source, which are not always exact repeats. Equal values may be shown once. Where a name gives a salt, the structure may show the parent alone. ± gives the standard deviation of the averaged measurements.

What was measured:
Molm13 = experiment: cell viability relative to DMSO control (bortezomib = 0%); higher = less growth inhibition; conditions: 10 nM; 72 h
Method in brief: (§1)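 Using 384-well plates, a set of 679 approved and investigational compounds was tested once at 10 nM against acute myeloid leukemia cells (1000 cells per well in 50 µL) over 72 h, with the whole screen done in duplicate. Viability readout relied on CellTiter-Glo luminescence measured on an EnVision reader. For each plate, linear regression mapped values between positive-control-treated cells at 0% and DMSO-treated cells at 100%.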

Mv4-11 = experiment: as above; conditions: 10 nM; 72 h
Method in brief: as §1

SMILES	cell viability (Molm13)	cell viability (Mv4-11)
N#CC(C#N)=C(N)/C(C#N)=C/c1cc(O)c(O)c(O)c1	98.1 ± 28%	94.3 ± 15%
C=CC(=O)Nc1cccc(Nc2nc(Nc3ccc(OCCOC)cc3)ncc2F)c1	103 ± 10%	110 ± 6.4%
CCCCCCCCCCCCc1ccc(S(=O)(=O)Nc2nncs2)cc1	108 ± 3%	100 ± 2%
O=c1cc(-c2ccc(O)cc2)oc2cc(O)c(O)c(O)c12 [Scutellarein]	108 ± 3.9%	100 ± 5.4%
C[C@H]1[C@H](C)CC[C@]2(C(=O)O)CC[C@]3(C)C(=CC[C@@H]4[C@@]5(C)C[C@@H](O)[C@H](O)C(C)(C)[C@@H]5CC[C@]43C)[C@H]12 [Corosolic acid]	113 ± 26%	106 ± 11%
Cc1nc(Nc2cnn(C3CCNCC3)c2)nc2c1N(C)C(=O)c1cc3ccccc3cc1N2C	95.6 ± 2.2%	104.2 ± 0.14%
Cc1[nH]c(/C=C2\C(=O)Nc3ccccc32)c(C)c1CCC(=O)O	107 ± 18%	108 ± 14%
COc1cc(N2CCC(N3CCN(C)CC3)CC2)ccc1Nc1ncc(Cl)c(Nc2ccccc2P(C)(C)=O)n1 [Brigatinib]	115 ± 41%	108 ± 28%
CCCCC/C=C\C/C=C\C/C=C\C/C=C\CCCC(=O)NC[C@]1(C)CCC[C@]2(C)c3ccc(C(C)C)cc3CC[C@@H]12 [Arachidonic Acid Leelamide]	105 ± 17%	112 ± 1.2%
Cc1nc2ccc(-n3ncc(C(=O)c4cc5ccccc5[nH]4)c3N)cc2[nH]1	114 ± 3.2%	110 ± 12%
COc1ccc(-c2oc3c(CC=C(C)C)c(O)cc(O)c3c(=O)c2O)cc1 [Icaritin]	117 ± 8.4%	118 ± 1.5%
C[C@H]1[C@H](C)CC[C@]2(C(=O)O[C@@H]3O[C@H](CO[C@@H]4O[C@H](CO)[C@@H](O[C@@H]5O[C@H](C)[C@H](O)[C@@H](O)[C@H]5O)[C@H](O)[C@H]4O)[C@@H](O)[C@H](O)[C@H]3O)CC[C@]3(C)C(=CC[C@@H]4[C@@]5(C)C[C@@H](O)[C@H](O)[C@@](C)(CO)[C@@H]5CC[C@]43C)[C@H]12 [Asiaticoside]	108 ± 13%	114 ± 2.9%
O=C(NOCC1CC1)c1ccc(F)c(F)c1Nc1ccc(I)cc1Cl	105 ± 1.4%	95.7 ± 9.2%
C[C@@H]1O[C@@H](OC[C@H]2O[C@@H](Oc3c(-c4ccc(O)c(O)c4)oc4cc(O)cc(O)c4c3=O)[C@H](O)[C@@H](O)[C@@H]2O)[C@H](O)[C@H](O)[C@H]1O [Rutin]	103 ± 1.5%	113.3 ± 0.28%
CS(=O)(=O)CCNCc1ccc(-c2ccc3ncnc(Nc4ccc(OCc5cccc(F)c5)c(Cl)c4)c3c2)o1 [Lapatinib]	96.5 ± 5.9%	103.5 ± 0.39%
Cc1c(NC(=O)c2ccc(C(C)(C)C)cc2)cccc1-c1cn(C)c(=O)c(Nc2ccc(C(=O)N3CCOCC3)cc2)n1	106 ± 13%	115 ± 8.8%
Oc1cccc(-c2nc(N3CCOCC3)c3sccc3n2)c1 [PI3-Kinase ? Inhibitor 2]	108.6 ± 0.5%	120 ± 22%
COc1cc(CCc2cc(NC(=O)c3ccc(N4CC(C)NC(C)C4)cc3)n[nH]2)cc(OC)c1 (stereo unspecified)	102 ± 17%	99.5 ± 2%
O=C(COc1ccc(Cl)cc1)NC1CCC(NC(=O)COc2ccc(Cl)cc2)CC1 (stereo unspecified)	109 ± 1.8%	111 ± 14%
Cc1nc(Nc2ncc(C(=O)Nc3c(C)cccc3Cl)s2)cc(N2CCN(CCO)CC2)n1 [Dasatinib]	111 ± 29%	114 ± 2.2%
O=C1Nc2cc(Br)ccc2/C1=C1/Nc2ccccc2/C1=N\O	109 ± 2.3%	91.4 ± 8.7%
C=CC(=O)Nc1cc2c(Nc3ccc(F)c(Cl)c3)ncnc2cc1OCCCN1CCOCC1 [Canertinib (CI-1033)]	118 ± 10%	111.9 ± 0.6%
OCCn1cc(-c2cnc3nnn(Cc4ccc5ncccc5c4)c3n2)cn1	120 ± 24%	112 ± 8.7%

SMILES	cell viability (Molm13)	cell viability (Mv4-11)
COC(=O)c1c2c(c3ccccc3c1O)OC(C)(C)C=C2 [Mollugin]	98 ± 1.6%	100 ± 7.8%
Nc1ncnc2c1c(-c1cnc3[nH]ccc3c1)nn2C1CCCC1	118 ± 2.6%	125 ± 14%
O=c1ccc2ccccc2o1 [Coumarin]	114 ± 8%	114 ± 24%
C[N+](C)(C)CC(=O)O [Betaine hydrochloride]	86.4 ± 9.4%	101 ± 9.6%
Nc1ncnc2c1c(-c1cccc(OCc3ccccc3)c1)cn2C1CC(CN2CCC2)C1 (stereo unspecified) [NVP-AEW541 (hydrochloride)]	110 ± 11%	90.7 ± 25%
Cc1cncc2cccc(S(=O)(=O)N3CCCN(C(=O)CN)C[C@@H]3C)c12 [(S)-Glycyl-H-1152 (hydrochloride)]	110 ± 9.1%	97.4 ± 11%
CCCN(CCC)C(=O)C(CCC(=O)O)NC(=O)c1ccccc1 (stereo unspecified) [Proglumide]	100 ± 3%	106 ± 24%
N#CCNC(=O)c1ccc(-c2ccnc(Nc3ccc(N4CCOCC4)cc3)n2)cc1 [Momelotinib (CYT387)]	98.5 ± 17%	110 ± 16%
CCN1CCN(Cc2ccc(-c3cc4c(N[C@H](C)c5ccccc5)ncnc4[nH]3)cc2)CC1	100 ± 17%	109 ± 18%
CC(C)(C)c1nc2c3cc[nH]c(=O)c3c3cc(F)ccc3c2[nH]1 [Pyridone 6]	99.5 ± 18%	106 ± 7%
Cc1cc(Nc2ncc(Cl)c(Nc3ccccc3S(=O)(=O)C(C)C)n2)c(OC(C)C)cc1C1CCNCC1 [LDK378(Ceritinib)]	110 ± 4.9%	103.8 ± 0.72%
CCCCCCCCCCCCCC#CC(=O)[C@@H]1COC(C)(C)N1C(=O)OC(C)(C)C	108 ± 11%	132 ± 1.6%
Cc1cc(Nc2ncnc3ccc(NC4=NC(C)(C)CO4)cc23)ccc1Oc1ccn2ncnc2c1 [Irbinitinib(ARRY-380; ONT-380)]	103 ± 17%	112 ± 8.3%
O=c1oc2c(O)c(O)cc3c(=O)oc4c(O)c(O)cc1c4c23 [Ellagic acid]	92.5 ± 28%	99.5 ± 11%
Cc1cc(Nc2nn(-c3ccccc3)c(=O)c3ccccc23)n[nH]1 [Phthalazinone pyrazole]	94.1 ± 9.4%	101 ± 15%
Cc1cn(-c2cc(NC(=O)c3ccc(C)c(Nc4nccc(-c5cccnc5)n4)c3)cc(C(F)(F)F)c2)cn1 [Nilotinib]	124 ± 9.8%	108 ± 16%
CN(C)C(=O)c1ccc(S(=O)(=O)c2ccc(NC(=O)[C@@](C)(O)C(F)(F)F)c(Cl)c2)cc1	97 ± 12%	109 ± 7%
O=C(NCCCNc1nc(Nc2cccc(CN3CCOCC3)c2)ncc1C1CC1)C1CCC1	86.2 ± 18%	106 ± 28%
CC(C)c1cnn2c(NCc3ccccc3)cc(NCCCCCCN)nc12	105 ± 20%	84 ± 18%
CNC(=O)c1cc(Oc2ccc(NC(=O)Nc3ccc(Cl)c(C(F)(F)F)c3)cc2)ccn1 [Sorafenib]	53.7 ± 6.9%	47.8 ± 9.4%
Nc1ncnc2c1ncn2[C@@H]1O[C@H](COP(=O)(O)O)[C@@H](O)[C@H]1O [Adenosine 5'-monophosphate]	96 ± 7.5%	113 ± 2.5%
Brc1c(Br)c(Br)c2n[nH]nc2c1Br	113 ± 13%	97.11 ± 0.32%
CN(C)C/C=C/C(=O)Nc1ccc(C(=O)Nc2cccc(Nc3ncc(Cl)c(-c4c[nH]c5ccccc45)n3)c2)cc1	88 ± 18%	95.3 ± 1.1%

SMILES	cell viability (Molm13)	cell viability (Mv4-11)
Cn1cnc2c(F)c(Nc3ccc(Br)cc3Cl)c(C(=O)NOCCO)cc21 [Selumetinib (AZD6244)]	106 ± 18%	106 ± 3.2%
CCS(=O)(=O)c1cccc(-c2cc(C(=O)NC3CCN(C)CC3)c(C)c3[nH]c4ncc(C)cc4c23)c1	75.1 ± 5.3%	90.6 ± 3.5%
CC(C)c1[nH]nc(Cl)c1-c1ccnc(Nc2ccc(N3CCC(N(C)C)CC3)cn2)n1	115 ± 1.8%	112 ± 9.6%
CCC[C@H](NC(=O)/C(C#N)=C/c1cccc(Br)n1)c1ccccc1	132 ± 32%	115 ± 11%
CC(C)n1nc(-c2cc3cc(O)ccc3[nH]2)c2c(N)ncnc21	103 ± 11%	96.2 ± 30%
Nc1nccc(Oc2ccc3c(C(=O)Nc4cccc(C(F)(F)F)c4)cccc3c2)n1	94.7 ± 6.4%	117 ± 8.5%
Nc1ncnc2n[nH]c(Nc3ccc(F)cc3)c12	102 ± 11%	105 ± 3.4%
C[C@]1(O)C[C@@H](c2nc(-c3ccc4ccc(-c5ccccc5)nc4c3)c3c(N)nccn32)C1 [OSI-906 (Linsitinib)]	118 ± 12%	116 ± 12%
CCCCCCCCCCCCCCCCn1cc[n+](Cc2ccccc2)c1C	124 ± 5.5%	111 ± 5.8%
Cc1ccc(C(=O)N(CCCN)[C@@H](c2nc3cc(Cl)ccc3c(=O)n2Cc2ccccc2)C(C)C)cc1	2.83 ± 14%	6.27 ± 10%
Oc1ccc(-c2nc(-c3ccc(F)cc3)c(-c3ccncc3)[nH]2)cc1	94% and 105%	104% and 106%
O=c1sn(-c2cccc3ccccc23)c(=O)n1Cc1ccccc1 [Tideglusib]	116 ± 9.5%	95.4 ± 20%
Cc1ccc(-n2nc(C(C)(C)C)cc2NC(=O)Nc2ccc(OCCN3CCOCC3)c3ccccc23)cc1 [Doramapimod]	95.877 ± 0.081%	98.1 ± 1.1%
O=C(O)c1ccc(-c2c[nH]c3ncc(-c4ccccc4)cc23)cc1C1CCCC1	107 ± 1.1%	96 ± 2.7%
CC(C)(C)c1ccc(S(=O)(=O)/C=C/C#N)cc1	108 ± 16%	98.9 ± 4.4%
C[C@H]1Oc2cc(cnc2N)-c2c(nn(C)c2C#N)CN(C)C(=O)c2ccc(F)cc21	115 ± 8.8%	112 ± 19%
O=C(Nc1cccc(Nc2ncc(Br)c(NCCc3cnc[nH]3)n2)c1)N1CCCC1	73 ± 3.7%	81.16 ± 0.49%
COc1cc(Nc2ncc(F)c(Nc3ccc4c(n3)NC(=O)C(C)(C)O4)n2)cc(OC)c1OC	105 ± 3.9%	99.7 ± 6.4%
CN(C)C/C=C/C(=O)Nc1cc2c(Nc3ccc(F)c(Cl)c3)ncnc2cc1O[C@H]1CCOC1 [Afatinib (BIBW2992) Dimaleate]	108 ± 11%	102 ± 7.5%
CCn1c(=O)c(-c2ccc(-c3cncs3)cc2Cl)cc2cnc(Nc3ccc(N4CCN(C)CC4)cc3)nc21	106 ± 6.4%	111 ± 10%
CC1(C)OC(=O)C=C[C@]2(C)[C@H]3CC[C@@]4(C)[C@H](c5ccoc5)OC(=O)[C@H]5O[C@]54[C@]3(C)C(=O)C[C@@H]12 [Obacunone]	108 ± 7.3%	109 ± 19%
N#Cc1ccc(COc2ccc(-c3cccc4nc(NC(=O)C5CC5)nn34)cc2)cn1 [GLPG0634 analogue]	107 ± 8.4%	119 ± 3.4%
